Where “and” joins values, the source holds several entries; their conditions need not be identical. Equal entries are not always repeated. Records with an inconclusive call do not appear. Where a structure was tested more than once in an assay, its records may differ in their call. Calls of active or inactive are those of the source. Calls come from the whole dose curve; as a rule, active = well fitted curve in the direction sought with a large enough effect in the repeat runs; inconclusive = weak or mixed curves; inactive = no such curve, though single readings can be large; an effect the other way counts as inactive or inconclusive.

The record followed here is PubChem BioAssay (Tox21).

The nature of experiment [1]: Caspase-3/7 induction in CHO-K1 cells by small molecules, qHTS cell viability counter screen (AID 1346979). Note: nearly all actives have a fitted effect of over 35% in size. Note: potency is the fitted concentration of half-maximal effect. The procedure, abridged: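 Seeding: 1,500 CHO-K1 cells/well. Rest: 5hr, 37C. Treatment: compounds in DMSO, 16hr. Read: CellTiter-Fluor, 1hr, fluorescence.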
Experiment [2] is described as follows: Caspase-3/7 induction in CHO-K1 cells by small molecules, qHTS assay (AID 1346980). Note: nearly all actives have a fitted effect of over 15% in size. Note: potency is the fitted concentration of half-maximal effect. The procedure, abridged: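 Wild-type cells were seeded at 1,500 per well and settled 5 hr at 37 C, 5% CO2, then exposed to DMSO-dissolved compounds for 17 hr. Caspase-Glo 3/7 reagent was added, and luminescence was read after 30min at room temperature.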
A short description of experiment [3]: Caspase-3/7 induction in HepG2 cells by small molecules, qHTS cell viability counter screen (AID 1346981). Note: nearly all actives have a fitted effect of over 30% in size. Note: potency is the fitted concentration of half-maximal effect. The procedure, abridged:
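CellTiter-Fluor fluorescence measured viability in the same wells used for Caspase-Glo 3/7. HepG2 (wild type) at 2,000 cells/well were pre-incubated 5 hr, dosed, and given reagent at 16 hr, with 1 hr further at 37C.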

Experiment [4] addresses Nuclear receptor subfamily 1 group I member 2 (Homo sapiens) (UniProt O75469). Put plainly: Human pregnane X receptor (PXR) small molecule agonists, qHTS assay (AID 1346982). Note: nearly all actives have a fitted effect of over 35% in size. Note: potency is the fitted concentration of half-maximal effect. A digest of the protocol:
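Agonist mode: luminescence from ONE-Glo after 24 h compound exposure at 37C in HepG2 cells carrying hPXR-responsive CYP3A4 luciferase, plated in charcoal-stripped serum medium 5 h beforehand.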

Experiment [5] concerns the target Cytochrome P450 2D6 (Homo sapiens) (UniProt P10635). Put plainly: Cytochrome P450 Family 2 Subfamily D Member 6 (CYP2D6) small molecule antagonists: luciferase reporter qHTS assay (AID 1671196). Note: nearly all actives have a fitted effect of over 50% in size. Note: potency is the fitted concentration of half-maximal effect. The procedure, abridged: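 CYP2D6 activity was followed as luminescence from its luciferin product after a 1 h NADPH-driven reaction at room temperature. Enzyme-substrate mix and compound were pre-incubated for 10 min, and the signal was read 20 min after adding detection reagent.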
For orientation: A reporter such as luciferase makes a cellular process visible.

Experiment [6] addresses Cytochrome P450 2C19 (Homo sapiens) (UniProt P33261). As to the kind of experiment: Cytochrome P450 Family 2 Subfamily C Member 19 (CYP2C19) small molecule antagonists: luciferase reporter qHTS assay (AID 1671197). Note: nearly all actives have a fitted effect of over 65% in size. Note: potency is the fitted concentration of half-maximal effect. A digest of the protocol: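 P450-Glo CYP2C19 system: enzyme-substrate mix with compound 10 min at room temperature, then NADPH regeneration solution, 1 h at 37C. Proluciferin-to-luciferin conversion detected by luminescence after 20 min with detection reagent; ketoconazole as positive control.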

Experiment [7] addresses Cytochrome P450 2C9 (Homo sapiens) (UniProt P11712). As to the kind of experiment: Cytochrome P450 Family 2 Subfamily C Member 9 (CYP2C9) small molecule antagonists: luciferase reporter qHTS assay (AID 1671198). Note: nearly all actives have a fitted effect of over 50% in size. Note: potency is the fitted concentration of half-maximal effect. A digest of the protocol:
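CYP2C9 activity was measured with a P450-Glo proluciferin substrate. Enzyme–substrate mix was held with compound for 10 min at room temperature, then NADPH regeneration solution was added for 1 h at 37C. Luciferin product was read as luminescence.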

For experiment [8], the target named is Nuclear receptor subfamily 1 group I member 2 (Rattus norvegicus) (UniProt Q9R1A7). Put plainly: Rat pregnane X receptor (rPXR) activation by small molecules, qHTS assay (AID 1346983). Note: nearly all actives have a fitted effect of over 20% in size. The settings on record: rPXR luciferase reporter cells, One-Glo luminescence, 24 h; stronger effect = higher value. A digest of the protocol:
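Cell-based rPXR luciferase reporter assay, 2,000 cells per well, rested 5hr at 37 C before compound addition in DMSO, then 24 hr at 37 C. One-Glo reagent was added and luminescence read after 30 min at room temperature.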
A general note: In qHTS, concentration-response curves come from the screen itself.

In experiment [9] the target is Nuclear receptor subfamily 1 group I member 2 (Homo sapiens) (UniProt O75469). As to the kind of experiment: CYP3A4 induction through human pregnane X receptor (PXR) by small molecules, qHTS assay (AID 1346984). Note: nearly all actives have a fitted effect of over 40% in size. A digest of the protocol:
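Read-out is luminescence after One-Glo addition, following a 3 hr, 37C incubation with Luciferin-IPA CYP3A4 substrate (3uM final). Before that, compounds were on DPX-2 cells (HepG2 co-transfected with PXR element plus CYP3A4-promoter luciferase) for 24 hr at 37C.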

Experiment [10] has the same target. As to the kind of experiment: Human pregnane X receptor (PXR) activation by small molecules, qHTS assay (AID 1346985). Note: nearly all actives have a fitted effect of over 40% in size. Note: potency is the fitted concentration of half-maximal effect. The procedure, abridged: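 DPX-2 cells (HepG2 co-transfected with a PXR response element and a CYP3A4-promoter luciferase construct) were seeded at 2,000 per well, rested 5 hr at 37C, then exposed to DMSO-dissolved compounds for 24 hr. Activation was read as luciferase luminescence.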
% is set by controls: 0 for no effect and ±100 for the full control effect.

Nuclear receptor subfamily 1 group I member 2 (Homo sapiens), sequence (O75469 whole entry, looked up): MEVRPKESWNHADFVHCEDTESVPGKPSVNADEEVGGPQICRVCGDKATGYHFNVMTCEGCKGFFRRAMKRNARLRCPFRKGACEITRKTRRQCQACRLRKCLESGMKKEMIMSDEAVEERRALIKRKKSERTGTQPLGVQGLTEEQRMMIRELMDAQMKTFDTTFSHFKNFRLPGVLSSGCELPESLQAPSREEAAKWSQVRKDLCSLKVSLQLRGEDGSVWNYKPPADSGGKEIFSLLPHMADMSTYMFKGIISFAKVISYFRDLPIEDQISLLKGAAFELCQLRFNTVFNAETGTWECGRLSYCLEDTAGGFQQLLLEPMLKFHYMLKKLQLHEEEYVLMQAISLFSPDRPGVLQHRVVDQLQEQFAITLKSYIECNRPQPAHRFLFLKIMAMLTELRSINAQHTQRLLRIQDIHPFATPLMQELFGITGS
Nuclear receptor subfamily 1 group I member 2 (Rattus norvegicus), sequence (Q9R1A7 whole entry, looked up): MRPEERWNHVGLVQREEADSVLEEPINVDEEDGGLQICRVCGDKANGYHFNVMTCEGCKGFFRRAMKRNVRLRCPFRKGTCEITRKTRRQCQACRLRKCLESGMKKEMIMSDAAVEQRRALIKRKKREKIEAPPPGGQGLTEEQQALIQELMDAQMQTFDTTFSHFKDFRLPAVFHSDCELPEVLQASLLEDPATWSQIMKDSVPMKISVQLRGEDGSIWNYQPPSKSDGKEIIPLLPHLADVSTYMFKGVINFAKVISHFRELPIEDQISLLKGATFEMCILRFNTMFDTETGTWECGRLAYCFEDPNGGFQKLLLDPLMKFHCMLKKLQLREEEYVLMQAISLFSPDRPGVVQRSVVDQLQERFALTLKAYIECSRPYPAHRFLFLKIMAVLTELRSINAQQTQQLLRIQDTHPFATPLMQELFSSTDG
Cytochrome P450 2C19 (Homo sapiens), sequence (P33261 whole entry, looked up): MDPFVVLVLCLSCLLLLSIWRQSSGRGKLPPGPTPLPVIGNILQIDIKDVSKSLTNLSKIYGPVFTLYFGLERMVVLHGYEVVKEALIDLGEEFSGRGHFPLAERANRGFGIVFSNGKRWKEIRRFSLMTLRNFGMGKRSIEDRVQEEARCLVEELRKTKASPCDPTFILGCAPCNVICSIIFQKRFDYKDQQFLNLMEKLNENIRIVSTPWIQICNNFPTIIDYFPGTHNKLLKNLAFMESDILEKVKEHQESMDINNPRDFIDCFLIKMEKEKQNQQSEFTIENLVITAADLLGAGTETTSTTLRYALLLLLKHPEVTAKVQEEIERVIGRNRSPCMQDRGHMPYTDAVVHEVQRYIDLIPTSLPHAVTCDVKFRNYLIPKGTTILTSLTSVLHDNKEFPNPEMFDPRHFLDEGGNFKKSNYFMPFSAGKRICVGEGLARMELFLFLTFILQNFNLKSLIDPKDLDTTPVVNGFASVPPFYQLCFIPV
Cytochrome P450 2D6 (Homo sapiens), sequence (P10635 whole entry, looked up): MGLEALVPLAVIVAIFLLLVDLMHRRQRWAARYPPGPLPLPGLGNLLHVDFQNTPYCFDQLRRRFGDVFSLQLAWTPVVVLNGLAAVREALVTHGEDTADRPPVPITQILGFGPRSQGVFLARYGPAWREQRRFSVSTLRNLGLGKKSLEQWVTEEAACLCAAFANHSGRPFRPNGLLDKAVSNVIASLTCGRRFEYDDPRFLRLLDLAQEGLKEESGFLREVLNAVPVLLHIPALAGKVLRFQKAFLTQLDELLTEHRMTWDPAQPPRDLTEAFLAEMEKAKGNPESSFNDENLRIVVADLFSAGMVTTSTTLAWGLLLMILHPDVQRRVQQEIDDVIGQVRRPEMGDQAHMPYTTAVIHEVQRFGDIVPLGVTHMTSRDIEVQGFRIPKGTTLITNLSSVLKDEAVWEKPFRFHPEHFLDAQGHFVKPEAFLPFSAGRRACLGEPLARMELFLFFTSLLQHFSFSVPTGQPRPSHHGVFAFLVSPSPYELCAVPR
Cytochrome P450 2C9 (Homo sapiens), sequence (P11712 whole entry, looked up): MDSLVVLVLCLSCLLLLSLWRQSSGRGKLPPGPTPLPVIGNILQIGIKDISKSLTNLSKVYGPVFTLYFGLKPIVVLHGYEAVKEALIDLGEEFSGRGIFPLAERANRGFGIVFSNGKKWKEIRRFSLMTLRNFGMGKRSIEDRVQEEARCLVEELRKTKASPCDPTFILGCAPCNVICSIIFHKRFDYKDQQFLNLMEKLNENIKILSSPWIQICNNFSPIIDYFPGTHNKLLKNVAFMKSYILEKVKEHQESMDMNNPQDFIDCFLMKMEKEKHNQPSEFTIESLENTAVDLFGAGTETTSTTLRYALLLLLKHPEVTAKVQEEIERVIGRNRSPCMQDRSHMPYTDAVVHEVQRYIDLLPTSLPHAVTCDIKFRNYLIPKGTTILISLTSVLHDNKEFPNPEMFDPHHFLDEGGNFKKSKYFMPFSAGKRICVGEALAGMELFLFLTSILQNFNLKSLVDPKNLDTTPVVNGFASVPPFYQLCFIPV

Regarding `CCC(C)(C)C(=O)O[C@H]1C[C@@H](C)C=C2C=C[C@H](C)[C@H](CC[C@@H]3C[C@@H](O)CC(=O)O3)[C@H]21`, the Potency result in experiment [1] and in [2] was “inactive” each time.

Consider `c1cc(C(c2ccc(OCC3CO3)cc2)C(c2ccc(OCC3CO3)cc2)c2ccc(OCC3CO3)cc2)ccc1OCC1CO1` (stereo unspecified), for which the Potency entry in experiment [1] and in experiment [3] was “inactive” throughout. Moreover, the Potency was 28.3 µM (active) in experiment [2]; 40 µM (active) and 7.69 µM (active) in experiment [4]; 46.5 µM (active) and inactive in experiment [5]; 104 µM (active) and 56.4 µM (active) in experiment [6]; 10.4 µM (active) and 22.4 µM (active) in experiment [7].

For the compound `[Cl][In]([Cl])[Cl]`, the Potency entry in experiment [1], in experiment [2], in experiment [3], in experiment [4], in experiment [9] and in experiment [10] was “inactive” in each case. The Potency result in experiment [5] and in [7] was “inactive” throughout. In addition, in [8], the max activation was -5.91% (inactive). Moreover, the Potency entry in [6] was “inactive and 35.6 µM (active)”.

`Cc1cc(Cc2cc(C)cc(C(C)(C)C)c2O)c(O)c(C(C)(C)C)c1`: the Potency in [1] is 27.4 µM (active) and 54.5 µM (active); in experiment [2], 27.4 µM (active) and 61.1 µM (active); in experiment [3], 61.4 µM (active) and 61.1 µM (active); in experiment [4] it was 24.5 µM (active) and 386 nM (active); in experiment [6], 5.05 µM (active) and 5.03 µM (active); in [7], 3.57 µM (active) and 3.56 µM (active). Moreover, the Potency entry in experiment [5] is “inactive”.

In the case of `OCCOCCN1CCN(C(c2ccccc2)c2ccc(Cl)cc2)CC1` (stereo unspecified), the Potency in [1] was 53.8 µM (active) and inactive; in experiment [3] it was 21.4 µM (active) and inactive; in [4] it was 8.52 µM (active) and inactive. The Potency entry in [2] was “inactive”.

Turning to `CC(C)(C)NCC(O)c1cc(O)cc(O)c1` (stereo unspecified), the Potency entry in experiment [1], in experiment [2], in experiment [3], in experiment [4], in [9] and in experiment [10] was “inactive” throughout. For the same compound, the Potency entry in experiment [6] is “inactive”. The max activation in experiment [8] is 3.93% (inactive). The Potency in experiment [5] was 38.9 µM (active).

For the compound `Nc1nc2ccccc2[nH]1`, the Potency entry in experiment [1], in [2], in experiment [3], in [4], in [6] and in experiment [7] was “inactive” each time. Also, the Potency in [5] was 62.5 µM (active).

Consider `NCCO`, for which the Potency entry in experiment [1], in [2] and in experiment [3] was “inactive” each time. Further, the Potency was 27.3 µM (active) in experiment [4]; “inactive and 5.03 µM (active)” in experiment [5]; “inactive and 11.2 µM (active)” in [6]; “inactive and 31.7 µM (active)” in experiment [7].

As for `O=c1n(CC2CO2)c(=O)n(CC2CO2)c(=O)n1CC1CO1` (stereo unspecified), the Potency was 60.8 µM (active) and 48.6 µM (active) in experiment [1]; 54.2 µM (active) and 48.6 µM (active) in experiment [3]; 17.1 µM (active) and 13.7 µM (active) in experiment [4]. The Potency entry in [2], in [9], in experiment [10], in experiment [5] and in [6] was “inactive” each time. The max activation in experiment [8] was -2.73% (inactive).

`C[N+]1([O-])CCOCC1`: the Potency result in [1], in [2], in [3], in experiment [4] and in [5] was “inactive” throughout. Besides, the Potency in experiment [6] is 39.8 µM (active).

With `O=C1CC2(CCCC2)CC(=O)N1CCCCN1CCN(c2ncccn2)CC1`, the Potency in experiment [1] was 54.5 µM (active) and inactive. In addition, the Potency entry in experiment [2] and in experiment [3] was “inactive” throughout.

Take `CCn1cc(C(=O)O)c(=O)c2cc(F)c(N3CCNC(C)C3)c(F)c21` (stereo unspecified): the Potency entry in experiment [1], in experiment [2], in [3], in [4], in [9] and in experiment [10] was “inactive” each time. Further, the Potency result in experiment [5] and in [7] was “inactive” in each case. Further, in experiment [8], the max activation was -0.533% (inactive).

For `CO[Si](OC)(OC)c1ccccc1`, the Potency entry in experiment [1], in [2], in experiment [3], in experiment [4], in experiment [5] and in experiment [6] was “inactive” in each case. In addition, the Potency result in experiment [7] was “inactive”.

Take `COC(c1ccccc1)(c1ccccc1)[C@H](Oc1nc(C)cc(C)n1)C(=O)O`: the Potency result in experiment [1], in experiment [2], in experiment [3], in [4], in experiment [9] and in experiment [5] was “inactive” each time. Also, the Potency entry in [6] and in experiment [7] was “inactive” in each case. Also, the max activation in experiment [8] is -2.41% (inactive). The Potency in [10] was 10 µM (active).

For `CC[C@]1(O)C[C@@H]2CN(CCc3c([nH]c4ccccc34)[C@@](C(=O)OC)(c3cc4c(cc3OC)N(C)[C@H]3[C@@](O)(C(=O)OC)[C@H](OC(C)=O)[C@]5(CC)C=CCN6CC[C@]43[C@@H]65)C2)C1`, the Potency in [1] is 1.33 µM (active) and 119 nM (active); in experiment [3], 29.8 µM (active). In addition, the Potency result in [2] was “inactive”.

Take `c1cnc2cc3c(cc2n1)C1CNCC3C1`: the Potency result in experiment [1], in experiment [2], in [3], in [4], in [5] and in [6] was “inactive” each time. Besides, the Potency entry in [7] was “inactive”.

Consider `CCCCCCCCCCCCc1ccccc1O`, for which the Potency in experiment [1] was 53.8 µM (active) and 54.5 µM (active); in experiment [2], 60.3 µM (active) and 68.6 µM (active); in [3], 60.3 µM (active) and 48.6 µM (active); in experiment [4] it was 6.03 µM (active); in experiment [6] it was 1.57 µM (active) and 3.17 µM (active); in [7], 7.01 µM (active) and 11.2 µM (active). Further, the Potency entry in experiment [5] was “inactive”.

In the case of `c1ccc2n[nH]nc2c1`, the Potency entry in experiment [1], in [2], in experiment [3], in experiment [4], in experiment [5] and in experiment [6] was “inactive” throughout. Further, the Potency entry in experiment [7] was “inactive”.

Regarding `Cc1ccnc2c1NC(=O)c1cccnc1N2C1CC1`, the Potency result in experiment [1], in experiment [2], in experiment [3], in experiment [4], in experiment [9] and in experiment [10] was “inactive” in each case. In addition, the Potency result in experiment [6] and in experiment [7] was “inactive” each time. Besides, in experiment [8], the max activation is -1.62% (inactive). Moreover, the Potency in experiment [5] was 7.4 µM (active) and inactive.
